In all, about 16,000 sequences were measured (“rpm ratio (pull-down/input)”: median about 0.5, highest 2% from about 5.5 on). For the sample, the highest values were picked, then their nearest neighbours and some sequences at random.

The assay has as its target T1, MBP-FoxP3dN (Mus musculus, UniProt Q99JB6 188-423).
T1 sequence: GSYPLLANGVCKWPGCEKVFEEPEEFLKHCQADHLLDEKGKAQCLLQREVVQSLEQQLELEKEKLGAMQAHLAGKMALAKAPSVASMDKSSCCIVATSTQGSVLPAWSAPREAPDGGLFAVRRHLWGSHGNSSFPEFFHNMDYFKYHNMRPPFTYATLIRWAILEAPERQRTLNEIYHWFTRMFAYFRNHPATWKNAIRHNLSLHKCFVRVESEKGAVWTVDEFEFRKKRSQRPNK
The assay is described as follows: PD-seq (MBP pull-down with sequencing); 20 mM Tris-HCl pH 7.5, 100 mM NaCl, 1.5 mM MgCl2, 0.4 uM protein, 0.1 uM dsDNA library, 30 min, room temperature, amylose pull-down; high values mean tight binding. As to conditions: protein: recombinant; tags: His6-MBP; chain copies: 2; dsDNA, one strand shown. A digest of the protocol:
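A degenerate double-stranded DNA library, filled in with Klenow, was added at 0.1 µM to 0.4 µM His6-MBP-tagged mouse FoxP3 or FoxP1 fragment lacking the N-terminus, expressed in E. coli. Incubation lasted 30 min at room temperature in Tris pH 7.5 buffer with NaCl and MgCl2, after which complexes were collected on amylose resin, washed three times, digested with proteinase K to free the DNA, barcoded by PCR and sequenced by Illumina. Binding is the pooled-replicate reads-per-million enrichment of pull-down over input.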
With “GATGATTGTTCTCCCAGCTGATGAATTGTACTATTCGAGTAAACAAATTTTCCTAATCTTTCTGTTCAAGCGCCATCTAC”, the binding signal is 0.669 RPM ratio (pull-down/input).
Regarding “GATGATTGTTCTCCCAGCTGATGAATTTTATTGATCGAGTAAACAAATTTTCCTAATCTTTCTGTTCAAGCGCCATCTAC”, the binding signal was 5.5 RPM ratio (pull-down/input).
As for “GATGATTGTTCTCCCAGCTGATGAATTGCGATGGTCGAGTAAACAAATTTTCCTAATCTTTCTGTTCAAGCGCCATCTAC”, the figure is 1.01 RPM ratio (pull-down/input); as for “GATGATTGTTCTCCCAGCTGATGAATTCGTGGCATCGAGTAAACAAATTTTCCTAATCTTTCTGTTCAAGCGCCATCTAC”, 1.13 RPM ratio (pull-down/input).
Consider “GATGATTGTTCTCCCAGCTGATGAATTAAGGGAGTCGAGTAAACAAATTTTCCTAATCTTTCTGTTCAAGCGCCATCTAC”, for which the binding signal was 0.249 RPM ratio (pull-down/input).
As for “GATGATTGTTCTCCCAGCTGATGAATTGAATTGATCGAGTAAACAAATTTTCCTAATCTTTCTGTTCAAGCGCCATCTAC”, the figure is 0.917 RPM ratio (pull-down/input); as for “GATGATTGTTCTCCCAGCTGATGAATTGTACGTATCGAGTAAACAAATTTTCCTAATCTTTCTGTTCAAGCGCCATCTAC”, 0.769 RPM ratio (pull-down/input).
“GATGATTGTTCTCCCAGCTGATGAATTTATTTTTTCGAGTAAACAAATTTTCCTAATCTTTCTGTTCAAGCGCCATCTAC”: the binding signal is 4.63 RPM ratio (pull-down/input).
The figure for “GATGATTGTTCTCCCAGCTGATGAATTATCCCGGTCGAGTAAACAAATTTTCCTAATCTTTCTGTTCAAGCGCCATCTAC” is 0.208 RPM ratio (pull-down/input); for “GATGATTGTTCTCCCAGCTGATGAATTCTGCAATTCGAGTAAACAAATTTTCCTAATCTTTCTGTTCAAGCGCCATCTAC” it is 4.83 RPM ratio (pull-down/input).
As for “GATGATTGTTCTCCCAGCTGATGAATTGTATATTTCGAGTAAACAAATTTTCCTAATCTTTCTGTTCAAGCGCCATCTAC”, the figure is 3.17 RPM ratio (pull-down/input).
On to “GATGATTGTTCTCCCAGCTGATGAATTCTGCGTCTCGAGTAAACAAATTTTCCTAATCTTTCTGTTCAAGCGCCATCTAC”, for which the binding signal is 4.55 RPM ratio (pull-down/input).
The figure for “GATGATTGTTCTCCCAGCTGATGAATTTATACGTTCGAGTAAACAAATTTTCCTAATCTTTCTGTTCAAGCGCCATCTAC” is 0.886 RPM ratio (pull-down/input).
The figure for “GATGATTGTTCTCCCAGCTGATGAATTTATACCTTCGAGTAAACAAATTTTCCTAATCTTTCTGTTCAAGCGCCATCTAC” is 0.85 RPM ratio (pull-down/input); for “GATGATTGTTCTCCCAGCTGATGAATTTGTGTCGTCGAGTAAACAAATTTTCCTAATCTTTCTGTTCAAGCGCCATCTAC” it is 5 RPM ratio (pull-down/input); for “GATGATTGTTCTCCCAGCTGATGAATTACTTGTTTCGAGTAAACAAATTTTCCTAATCTTTCTGTTCAAGCGCCATCTAC” it is 0.804 RPM ratio (pull-down/input).
As for “GATGATTGTTCTCCCAGCTGATGAATTTGCTTTGTCGAGTAAACAAATTTTCCTAATCTTTCTGTTCAAGCGCCATCTAC”, the figure is 6.34 RPM ratio (pull-down/input); as for “GATGATTGTTCTCCCAGCTGATGAATTTTGTTTGTCGAGTAAACAAATTTTCCTAATCTTTCTGTTCAAGCGCCATCTAC”, 7.3 RPM ratio (pull-down/input).
With “GATGATTGTTCTCCCAGCTGATGAATTAGACCAGTCGAGTAAACAAATTTTCCTAATCTTTCTGTTCAAGCGCCATCTAC”, the binding signal is 0.233 RPM ratio (pull-down/input).
As for “GATGATTGTTCTCCCAGCTGATGAATTATGGCTCTCGAGTAAACAAATTTTCCTAATCTTTCTGTTCAAGCGCCATCTAC”, the figure is 0.643 RPM ratio (pull-down/input).
For “GATGATTGTTCTCCCAGCTGATGAATTTGTTCTCTCGAGTAAACAAATTTTCCTAATCTTTCTGTTCAAGCGCCATCTAC”, the binding signal is 2.14 RPM ratio (pull-down/input).
As for “GATGATTGTTCTCCCAGCTGATGAATTGCTACCATCGAGTAAACAAATTTTCCTAATCTTTCTGTTCAAGCGCCATCTAC”, the figure is 0.894 RPM ratio (pull-down/input).
In the case of “GATGATTGTTCTCCCAGCTGATGAATTCTCCCATTCGAGTAAACAAATTTTCCTAATCTTTCTGTTCAAGCGCCATCTAC”, the binding signal was 0.243 RPM ratio (pull-down/input).
The figure for “GATGATTGTTCTCCCAGCTGATGAATTGCGACCGTCGAGTAAACAAATTTTCCTAATCTTTCTGTTCAAGCGCCATCTAC” is 0.963 RPM ratio (pull-down/input); for “GATGATTGTTCTCCCAGCTGATGAATTCTGCCTCTCGAGTAAACAAATTTTCCTAATCTTTCTGTTCAAGCGCCATCTAC” it is 5.87 RPM ratio (pull-down/input).
The figure for “GATGATTGTTCTCCCAGCTGATGAATTAGTAGTTTCGAGTAAACAAATTTTCCTAATCTTTCTGTTCAAGCGCCATCTAC” is 1.93 RPM ratio (pull-down/input).
As for “GATGATTGTTCTCCCAGCTGATGAATTCTCCGCATCGAGTAAACAAATTTTCCTAATCTTTCTGTTCAAGCGCCATCTAC”, the figure is 0.8 RPM ratio (pull-down/input); as for “GATGATTGTTCTCCCAGCTGATGAATTGAGCTGGTCGAGTAAACAAATTTTCCTAATCTTTCTGTTCAAGCGCCATCTAC”, 0.419 RPM ratio (pull-down/input); as for “GATGATTGTTCTCCCAGCTGATGAATTGTTTACGTCGAGTAAACAAATTTTCCTAATCTTTCTGTTCAAGCGCCATCTAC”, 7.65 RPM ratio (pull-down/input).
Turning to “GATGATTGTTCTCCCAGCTGATGAATTTGCCATCTCGAGTAAACAAATTTTCCTAATCTTTCTGTTCAAGCGCCATCTAC”, the binding signal is 2.56 RPM ratio (pull-down/input).
The figure for “GATGATTGTTCTCCCAGCTGATGAATTCGGAACGTCGAGTAAACAAATTTTCCTAATCTTTCTGTTCAAGCGCCATCTAC” is 0.297 RPM ratio (pull-down/input).
